According to PubChem BioAssay (NCI):
Where “and” joins values, the source holds several entries; their conditions need not be identical. Equal values may be shown once. Compounds without any hit were thinned out: in the full panel of roughly 83,000, 20% have a hit.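 Values shown are percent growth following 48 h exposure of cells in 96-well plates to a single concentration of compound; below 10 was considered active.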 Calls of active or inactive are those of the source.

Test system: K-562 leukemia
Test: NCI-60 one-dose screen, 48 h (100 = growth as untreated, 0 = no growth, -100 = all killed)
Details: 10 µM unless noted

SMILES	growth
COc1ccc(-c2cc(-c3cccnc3)nc3sc4c(Cl)nnnc4c23)cc1OC	15.8% (inactive)
C=C1C(=O)O[C@@H]2[C@H]3[C@H](COC(C)=O)[C@@H](OC(C)=O)C[C@H]3C(=C)[C@@H](O)C[C@@H]12	86.8% (inactive)
CCCn1nc(C(=O)N2CCCCC2)c2c1CCC(N1CCC(c3ccncc3)CC1)C2 (centres undefined)	101% (inactive)
CN1CCN(c2ccc(/C=C/C(=O)c3ccc(O)cc3)cc2)CC1	90.1% (inactive)
CCN(c1cc(-c2ccc(CN3CCC(/C=C/S(=O)(=O)c4ccccc4)CC3)cc2)cc(C(=O)NCc2c(C)cc(C)[nH]c2=O)c1C)C1CCOCC1	40.6% (inactive)
Cc1ccc(-c2nc3nc(-c4ccc(Cl)cc4)nc(N4CCCNCC4)c3o2)cc1	-56.7% (active)

Test system: MALME-3M melanoma
Test: as above
Details: 10 µM unless noted

SMILES	growth
CCOC(=O)C1=C(C)N=C2SC=C(c3ccc(F)cc3)N2[C@H]1c1cn(-c2ccccc2)nc1-c1ccc(Cl)cc1	100% (inactive)
CCN(C(=O)N1CCN(c2cc3c(cc2F)c(=O)c(C(=O)O)cn3C2CC2)CC1)c1nc(-c2ccccc2)cs1	22.1% (inactive)
O=C(/C=C/c1ccc(Cl)s1)c1ccc(Cl)s1	114% (inactive)
C=CCOc1ccc(/C=C2\SC(=S)N(CCc3ccc(O)cc3)C2=O)cc1	101% (inactive)
Cc1c(CC(=O)OCCO)cc(-c2ccc(Cl)cc2)n1-c1ccccc1	103% (inactive)
CC1(C)C(N)=Nc2cc(OCCCN3Cc4ccc(OCCc5cn(CC(=O)N6CCC(CCN7CCCC7)CC6)nn5)cc4C3)c(OCC3CC3)cc21	106% (inactive)
O=C1OCC2=C1C(c1cccc(C(F)(F)F)c1)c1cc3c(cc1N2CCO)OCCO3 (centres undefined)	49.5% (inactive)
N#CC1=C(N)Oc2c(sc3c(Br)cccc23)C1c1ccccn1 (centres undefined)	45.4% (inactive)
O=C1c2cccc3cccc(c23)C(=O)N1N1C(=O)c2cccc3c(N4CCNCC4)ccc(c23)C1=O	88.9% (inactive)
O=C(Nc1ccc(F)cc1)c1cc2cc(Nc3nc(-c4ccccc4)nc4ccccc34)ccc2oc1=O	103% (inactive)
O=C1c2cc3c(cc2-c2c1c1ccc(Cl)cc1c(=O)n2CCCn1ccnc1)OCO3	-24.6% (active)
COc1ccc(C/C(C)=C(/c2ccc(OCCN3CCCC3)cc2)c2ccc(OC(=O)NCc3ccccc3)cc2)cc1	83.6% (inactive)
CCCO/N=C/c1ccccn1	110% (inactive) and 105% (inactive)
COc1ccc(-c2csc(NC(=O)CN3CCN(CCO)CC3)n2)cc1NS(=O)(=O)c1cccc2c(N(C)C)cccc12	-67.9% (active)
Cc1ccc(-c2nc3nc(-c4ccccc4)nc(N4CCN(S(=O)(=O)c5ccccc5)CC4)c3o2)cc1	84.2% (inactive)
CCOc1nc(-c2ccccc2)cc2c(O)c(C(=O)N/N=C/c3ccc(N(C)C)cc3)[nH]c(=O)c12	135% (inactive)
C/C(=C(\c1ccc(OCCN2CCOCC2)cc1)c1ccc(OC(=O)C2CCCCC2)cc1)c1ccc(Cl)cc1	104% (inactive)
COc1ccc2c(c1)CC[C@@H]1[C@@H]2CC[C@]2(C)C3C(=CCC4C(=O)N(c5ccccc5)C(=O)C43)C[C@@H]12 (some centres undefined)	96.1% (inactive)
CC(=O)c1c(C)nc2ccccc2c1/C=C/c1cccc(C)c1	82.9% (inactive)
CCN(CC)CC#CCOC(=O)[C@]1(C)CCC[C@]2(C)c3ccc(C(C)C)cc3CC[C@@H]12	77.2% (inactive)
O=C1/C(=C/c2ccc(-c3ccccc3C(F)(F)F)o2)SC(=S)N1CCc1ccc(O)cc1	32.2% (inactive)
COc1ccc(-c2[nH]c3ccccc3c2-c2ccc(OC)cc2)cc1	73.3% (inactive)
O=C(CN1C(=O)S/C(=C\C(Cl)=C\c2ccccc2)C1=O)NC1C=CS(=O)(=O)C1 (centres undefined)	-24.9% (active)
CCOC(=O)N(O)c1ccc(/C=C/c2ccccc2)cc1	96.6% (inactive) and 117% (inactive)
COc1cc(/C=C2/C=C(c3ccc(C(C)(C)C)cc3)N(CCc3ccc(S(N)(=O)=O)cc3)C2=O)cc(OC)c1OC	68.4% (inactive)
O=[N+]([O-])c1cc(C(F)(F)F)ccc1Sc1ccc(C(F)(F)F)cc1[N+](=O)[O-]	61.9% (inactive)
O=C(N=Nc1c(O)[nH]c2ccccc12)Nc1ccccc1Cl	96.9% (inactive)
Nc1n[nH]c2cccc(C#Cc3cccc(NC(=O)c4ccc(N5CCOCC5)c(C(F)(F)F)c4)c3)c12	11.2% (inactive)
